Rows were chosen to be rich in hits. Some 21% of all compounds tested hit in one or more screens of this group.
Shiga toxin inh: A qHTS for Small Molecule Inhibitors of Shiga Toxin; Vero cells, Shiga toxin protein synthesis inhibition reporter; inhibition, % at 38.7 µM; hit rate 9.2% among 290,000; in the data active = inhibition mostly above about 28%, no sharp cut-off; inactive = mostly below about 43%; note: 0% is about no effect
Pf growth 48h: Primary qHTS for delayed death inhibitors of the malarial parasite plastid, 48 hour incubation. P. falciparum luciferase growth in erythrocytes, 48 h. Potency, µM (doses to about 28.7 µM), for inactives: at the top dose activity change, negative = inhibition, actives largely listed as inhibitors. AID 504832, 2011. hit rate 5.9% among 310,000; note: potency is the fitted concentration of half-maximal effect; % is set by controls: 0 for no effect and ±100 for the full control effect
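First compound was added to culture medium, then infected red cells at 0.1% parasitemia and 2% hematocrit (final). After incubation at 37 C under 5% CO2, luciferase detection reagent was dispensed and light output recorded.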
Pf growth 96h: Primary qHTS for delayed death inhibitors of the malarial parasite plastid, 96 hour incubation; P. falciparum luciferase reporter growth, 96 h; Potency, µM (highest dose often 28.7 µM), for inactives: top-dose activity change, negative = inhibition, actives largely listed as inhibitors; hit rate 6.9% among 320,000; AID 504834, 2011; note: potency is the fitted concentration of half-maximal effect; % is set by controls: 0 for no effect and ±100 for the full control effect
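Cell-based qHTS: luciferase-tagged P. falciparum in erythrocytes (2% hematocrit, 0.05% parasitemia final) incubated with compounds for 96 hours, 37 C, 5% CO2; luciferase detection reagent then added and luminescence measured.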
HCV inhibitor: qHTS Assay for Inhibitors of Hepatitis C Virus (HCV); Huh7.5.1 HCVcc-Cre infection, luciferase reporter, 44 h; Potency, µM (top dose mostly 41.8 µM), without a hit: top-dose activity change, negative = inhibition, actives largely listed as inhibitors; hit rate 3.4% among 340,000; note: potency is the fitted concentration of half-maximal effect; % is set by controls: 0 for no effect and ±100 for the full control effect
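Compounds are dispensed onto cells plated 4 h earlier at 1,000 per well, with HCVcc-Cre virus (about 0.5 moi) added next. Following 44 h of culture, luminescent signal is measured for 15 sec after 15 min with substrate at room temperature.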
HCMV inh: qHTS Assay for inhibitors of the human cytomegalovirus (HCMV). HFF cells, HCMV-luciferase reporter, 72 h; hits give low values. hit rate 4.5% among 410,000. activity change, negative = inhibition, % at 57.5 µM; in the data active = activity change below about -60%; inconclusive = no clear call, values can overlap the other calls; inactive = above about -39%; note: % is set by controls: 0 for no effect and ±100 for the full control effect
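Two-dose cell screen: HFF monolayers treated with compounds and infected with luciferase-expressing HCMV at 1 PFU/cell, 72 h at 37C, then lysed for luciferase measurement.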
Cycloheximide cs: Cycloheximide Counterscreen for Small Molecule Inhibitors of Shiga Toxin; cell reporter, cycloheximide protein synthesis inhibition counterscreen; max response, %; hit rate 12% among 300,000; in the data active = max response mostly above about 13%, no sharp cut-off; inactive = mostly below about 14%; note: read at 38.3 µM for the half of the compounds with a filed dose; 0% is about no effect
* = called active by the depositor; u = inconclusive; x = not tested or not shown; [ ] = another dose, or the depositor's remark. Unless noted, calls come from the whole dose curve; as a rule, active = well fitted inhibition curve with a large enough effect; inconclusive = small, poorly fitted or top-dose-only effect, or another doubt; inactive = no such curve, though single readings can be large or run the other way.

SMILES | Shiga toxin inh | Pf growth 48h | Pf growth 96h | HCV inhibitor | HCMV inh | Cycloheximide cs
O=C(NCc1ccc2c(c1)OCO2)[C@@H]1[C@@H](CO)[C@@H]2Cn3c(cccc3=O)[C@H]1N2Cc1cccnc1 | x | x | x | x | 19.0 | x
Cc1ccccc1C(=O)N1CCc2ccccc2C1 | 43.5 | -65.0% | -28.7% | 7.2% | 38.6 | 18.7*
O.O.O.O.O.O.O.O=S(=O)([O-])[O-].[Co+2] | x | 6.75µM* | 1.69µM* | x | x | x
COc1cc(Cl)c(C)cc1NC(=O)CCN1C(=O)NC(C)(C)C1=O | x | -1.6% | 46.5% | -20.0% | -4.6 | x
CN(c1ccccc1)S(=O)(=O)c1ccc(Cl)c(C(=O)NCc2ccccc2CN2CCCC2)c1 | x | u | u | u | -3.2 | x
COc1ccc(-c2nnc(SCC(=O)NC(=O)NCc3ccco3)o2)cc1 | 13.8 | -4.3% | 56.1% | -4.7% | 59.6 | 9.4*
c1ccc(CSc2nnc(Cc3ccccc3)o2)cc1 | 53.7* | 66.0% | 449.9% | 8.4% | 3.2 | 40.3*
NCCCCCc1nnc(SCc2ccccc2Cl)o1 | 5.0 | 33.0% | 6.9% | -19.7% | -76.2* | -3.7
Cc1cc(N2CCN(c3ccccc3)CC2)nc(NCc2ccccc2)n1 | 3.4 | u | x | -3.3% | -39.3 | 6.7
CC1(C)CC(=O)C/C(=N\NC(=O)C2CC2c2ccccc2)C1 (stereo unspecified) | 43.7* | -1.0% | 54.0% | -6.0% | 12.2 | 2.6
CCn1cc(C(=O)N2CCCCC2)c(=O)c2cc(S(=O)(=O)N3CCC(C)CC3)ccc21 | 9.7 | u | 4.8% | 6.9% | 37.6 | 22.8*
CC(=O)c1ccc(N2CCN(C(=O)Nc3cccc(F)c3)CC2)cc1 | 17.8 | u | -2.8% | u | -27.3 | 5.9
Nc1ccccc1NC1=CC(=O)CC(c2ccccc2)C1 (stereo unspecified) | 44.7 | 24.4% | u | x | x | 22.1*
Cc1ccccc1S(=O)(=O)N(C)C[C@H]1OCc2cnnn2CCCC(=O)N([C@H](C)CO)C[C@@H]1C | x | x | x | x | -0.9 | x
COc1cc(NS(=O)(=O)c2ccc(-c3ccc(=O)[nH]n3)o2)cc(OC)c1OC | -11.1 | 16.2% | 15.7% | 33.5% | -27.7 | -1.8
COc1ccc(Cl)cc1NC(=O)CN(C)C(=O)c1cn(-c2ccccc2)nc1-c1cccnc1 | x | u | 10.4µM* | u | -16.7 | x
O=C(CN1C(=O)NC2(CCCCCCC2)C1=O)NCc1ccc(Cl)cc1 | x | x | x | -8.4% | 5.2 | x
Brc1ccc2c(c1)-n1c(nc3ccccc31)CN2 | x | x | x | x | -35.9 | x
Cc1ccc(NC(=O)C2CCN(c3nc(-c4ccc(C(C)C)cc4)no3)CC2)c(Cl)c1 | x | x | x | x | -69.4* | x
CCOC(=O)N1CCN(c2nc(-c3ccccc3)c3cc(C)ccc3n2)CC1 | -2.8 | 10.4µM* | u | u | -26.8 | -2.1
COc1ccc2c3c(n(C)c2c1)[C@H](CO)N(Cc1nccs1)CC31CCN(C(=O)CN(C)C)CC1 | x | x | x | x | 13.2 | x
O=C(OCC(=O)N1CCOCC1)c1ccccc1Cc1ccccc1 | 59.9* | 233.2% | 338.4% | -13.6% | 170.8 | 39.1*
CCS(=O)(=O)Nc1ccc(C2=NN(C(=O)c3ccco3)C(c3ccc(Cl)o3)C2)cc1 (stereo unspecified) | x | x | x | 22.4µM* | 1.9 | x
CC(=O)c1ccc(N(CC(=O)NC2CCCC2)C(=O)CNC(=O)c2cccs2)cc1 | -5.9 | 19.6% | -9.3% | -9.2% | -12.3 | -2.1
O=C(Nc1ccccc1N1CCOCC1)c1ccc([N+](=O)[O-])o1 | -16.7 | -1.0% | 36.5% | -13.8% | 8.5 | -0.8
SMILES | Shiga toxin inh | Pf growth 48h | Pf growth 96h | HCV inhibitor | HCMV inh | Cycloheximide cs
CCCNC(=O)c1cc(-c2ccc3c(c2)OCO3)on1 | 85.9* | 119.1% | -6.8% | 8.1% | 109.5 | 30.6*
CCOC(=O)C1=C(CN2CCN(c3ccccc3)CC2)NC(=O)NC1c1ccc(C)cc1 (stereo unspecified) | x | x | x | x | 1.6 | x
Oc1ccc(N=Nc2ccc3c(c2)OCCO3)c2cccnc12 | 135.1* | 1.04µM* | u | u | -98.4* | 44.0*
CN(CC(=O)Nc1c(Cl)cccc1Cl)C(=O)c1cc2ccccc2cc1O | x | u | u | -6.5% | -11.1 | x
CC(C)c1ccc(C2C3=C(CC(c4ccco4)CC3=O)Nc3nc(C(F)(F)F)nn32)cc1 (stereo unspecified) | -8.6 | x | x | x | x | 8.8
COc1cc(/C=N/NC(=O)c2cccnc2)ccc1OCC(=O)Nc1ccc(C)cc1 | 21.0 | 23.3% | 71.5% | -8.8% | -16.5 | 21.1*
COc1cccc(CNC(=O)Cn2nc(-c3ccc(C)cc3)ccc2=O)c1 | x | x | x | x | -34.7 | x
CCCc1cc(=O)oc2cc(C)cc(OCC(=O)N3CCC(C(N)=O)CC3)c12 | -2.9 | 16.4% | 36.8% | -3.8% | 15.9 | 1.0
CCc1nc(SCC#N)c(C#N)cc1C | 18.8 | 0.0% | 21.5% | x | x | 10.1
CCOc1cccc2sc(NC(=O)c3ccc(Br)s3)nc12 | -3.5 | x | 7.38µM* | u | 96.7 | -2.0
CCOC(=O)c1cc(NC(=O)Nc2ccccc2Cl)c(C)nc1C | 24.4 | 8.0% | 56.2% | u | -20.0 | 1.1
NC1=NS(=O)(=O)NC1c1ccc(Br)cc1 (stereo unspecified) | -2.1 | -0.4% | 20.5% | -1.1% | 23.4 | -5.4
COc1ccc(NC(=O)CSC2=Nc3ccccc3C3=NC(CC(=O)NCc4ccc(F)cc4)C(=O)N23)cc1 (stereo unspecified) | x | x | x | x | 8.2 | x
COC(=O)c1cccc(C23CC4(C2)[C@H](CN(C)[C@@H]4c2ccccc2)C3c2ccc(C(F)(F)F)cc2)c1 (stereo partly specified) | -4.7 | 9.28µM* | u | 19.5% | 38.5 | 2.7
O=C(Cc1c(F)cccc1Cl)Nc1ccccc1N1CCCCC1 | 15.9 | 0.0% | 13.1µM* | u | -19.4 | -1.4
O=C(c1ccc(OC2CCN(Cc3ccccc3C(F)(F)F)CC2)cc1)N1CCCCC1 | -6.3 | u | 3.29µM* | u | 6.7 | 11.3
Cc1cc(C(=O)Nc2cc(Br)ccc2O)on1 | 5.7 | 5.22µM* | 5.8% | -5.1% | 71.3 | 3.7
O=P(OC1CCCCC1)(OC1CCCCC1)C(O)c1c(Cl)cccc1Cl (stereo unspecified) | -12.9 | 10.4µM* | 5.22µM* | 11.6% | 9.8 | -1.8
COCCN(C(=O)c1cc(Cl)nc2ccccc12)c1c(N)n(Cc2ccccc2)c(=O)[nH]c1=O | x | -4.4% | -13.8% | -4.7% | -16.1 | x
CSc1nnc(CSc2cc(C)nc(N(C)C)n2)o1 | 2.0 | 10.0% | -21.2% | -29.4% | -9.8 | 12.1
O=C(COC(=O)c1cccc(S(=O)(=O)N2CCc3ccccc32)c1)NCc1ccco1 | 17.6 | 2.6% | 13.9% | 15.1% | -96.0* | 13.3
COc1ccc2c(CC(=O)Nc3ccc(C)cc3)coc2c1 | x | x | x | x | 2.9 | x
CN(C)S(=O)(=O)c1ccc(N2CCCC2)c(C(=O)Nc2nc(-c3ccc(F)cc3)cs2)c1 | -7.9 | 9.28µM* | u | 7.2% | 52.8 | -0.6

Screening results deposited in PubChem BioAssay by National Center for Advancing Translational Sciences (NCATS).
